Data on eight molecules can be found in PubChem BioAssay (EPA / NIEHS).

Activity calls are given as the source filed them. How the source made its calls: active means hit-call score of the fitted dose curve at least 0.9, where 1 is the maximum; inactive means score below 0.9.

Assay [1] is described as follows: APR_HepG2_P-H2AX_72hr: Apredica 72-hour HepG2 Assay for H2AX Phosphorylation (AID 2282916).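 Further: phospho-histone H2A.x immunostain intensity per cell marking DNA damage.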 The settings on record: imaging, actives raise or lower the signal. An outline of the steps: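 HepG2 human liver cells were exposed for 72 hr to compounds at 0.39–200 uM (10 concentrations, duplicate per plate) in 0.5% v/v DMSO. Fixed, permeabilized cells were immunolabeled for phospho-histone H2A.x with Hoechst 33342 and imaged by HCS fluorescence; bidirectional fit versus DMSO.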

Assay [2] can be described thus: APR_HepG2_MitoMembPot_72hr: Apredica 72-hour HepG2 Assay for Mitochondrial Membrane Potential (AID 2282917). The following applies: imaging, actives raise or lower the signal. The gist of the method: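 HepG2 cells dosed 72 hr with compound at 0.39–200 uM in duplicate, 0.5% v/v DMSO final. Mitochondria stained with 250 nM MitoTracker Red CMXRos for 30 min before formaldehyde fixation, imaged by high-content fluorescence; bidirectional fit versus DMSO.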

Assay [3] can be described thus: APR_HepG2_MitoticArrest_72hr: Apredica 72-hour HepG2 Assay for Mitotic Arrest (AID 2282918). The following applies: high-content imaging, actives raise or lower the signal. An outline of the steps: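 High-content imaging of fixed human HepG2 cells after 72 h compound exposure (0.39–200 uM, duplicates, 0.5% DMSO); mitotic arrest scored from phospho-histone H3 and nuclear Hoechst staining relative to DMSO.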

Assay [4] in a line: APR_HepG2_P-H2AX_24hr: Apredica 24-hour HepG2 Assay for H2AX Phosphorylation (AID 2282920). The settings on record: high-content imaging, actives raise or lower the signal. An outline of the steps:
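High-content imaging of phospho-histone H2A.x immunofluorescence, nuclei counterstained with Hoechst 33342, in fixed HepG2 cells. Compounds ran 0.39–200 uM in duplicate for 24 h, final DMSO 0.5%. Signal change fitted both directions against DMSO.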

Assay [5] is described as follows: APR_HepG2_StressKinase_72hr: Apredica 72-hour HepG2 Assay for Stress Kinase (AID 2282921). The settings on record: HepG2 stress kinase (phospho-c-Jun) imaging, actives raise or lower the signal. The gist of the method: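 Cells were exposed for 72 h to ten concentrations (0.39–200 uM, duplicate) at 0.5% v/v DMSO final, then fixed with 3.7% formaldehyde, permeabilized and immunostained for phospho-c-Jun (Cy3 secondary) with Hoechst nuclear counterstain.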

Assay [6] is described as follows: APR_HepG2_StressKinase_24hr: Apredica 24-hour HepG2 Assay for Stress Kinase (AID 2282922). The following applies: HepG2 stress kinase (phospho-c-Jun) imaging, actives raise or lower the signal. An outline of the steps:
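HepG2 cells exposed 24 h to 0.39–200 uM compound in duplicate (0.5% v/v DMSO final). Cells fixed in 3.7% formaldehyde, permeabilized and immunostained for phospho-c-Jun; read by high-content fluorescence imaging, fitted bidirectionally against DMSO.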

A short description of assay [7]: APR_HepG2_MitoMass_72hr: Apredica 72-hour HepG2 Assay for Mitochondrial Mass (AID 2282924).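 Further: MitoTracker Red CMXRos stain intensity per cell imaged as mitochondrial mass.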 The following applies: high-content imaging, actives raise or lower the signal. The gist of the method: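 HepG2 cells dosed 72 hr at 0.39–200 uM (0.5% DMSO), in duplicate. MitoTracker Red CMXRos 250 nM loaded 30 min before formaldehyde fixation; high-content fluorescence imaging, bidirectional fit versus DMSO.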

A short description of assay [8]: APR_HepG2_NuclearSize_72hr: Apredica 72-hour HepG2 Assay for Nuclear Size (AID 2282925). The following applies: high-content imaging, actives raise or lower the signal. An outline of the steps: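 HepG2 cells dosed 72 h at 0.39–200 uM (10 concentrations, duplicate) in 0.5% v/v DMSO final. Fixed, Hoechst 33342-stained nuclei imaged; nuclear diameter measured by automated image analysis. Bidirectional fit versus DMSO.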

Assay [9] can be described thus: ATG_CRE_CIS: Attagene CIS-FACTORIAL HepG2 Assay for human cAMP Responsive Element (CRE) binding protein 3 (AID 2282926). The following applies: HepG2 CRE cis-reporter, Attagene multiplexed mRNA; actives raise or lower the signal. The gist of the method:
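Multiplexed transcription-unit reporters transfected into HepG2; 24 h dosing; RT-PCR/capillary electrophoresis fluorescence read-out; bidirectional fit vs DMSO.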

Assay [10] concerns the target CCAAT/enhancer-binding protein beta (Homo sapiens) (UniProt P17676). The assay can be described thus: ATG_C_EBP_CIS: Attagene CIS-FACTORIAL HepG2 Assay for human CCAAT/Enhancer Binding Protein (C/EBP) beta (AID 2282927). The settings on record: HepG2 Attagene cis-factorial transcription factor reporter; actives raise or lower the signal. An outline of the steps: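 HepG2 transiently transfected with multiplexed reporter units under cis-regulatory promoters reporting endogenous C/EBPb activity. After 24 h exposure, reporter mRNA assayed by RT-PCR, fluorescent labelling, HpaI digestion and capillary electrophoresis; bidirectional fitting versus DMSO.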

A short description of assay [11]: ATG_CMV_CIS: Attagene CIS-FACTORIAL HepG2 Assay for human CMV (Internal Marker) (AID 2282928).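 Further: endpoint acts as a background internal control marker rather than a target.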 The following applies: HepG2 CMV promoter reporter, transcription factor profiling; actives raise or lower the signal. An outline of the steps:
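CMV internal-marker background readout in transiently transfected HepG2 cells bearing cis-regulated reporter units. Reporter mRNA is measured 24 h after dosing by RT-PCR and capillary electrophoresis, with bidirectional fitting against DMSO.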

Assay [12] in a line: ATG_DR4_LXR_CIS: Attagene CIS-FACTORIAL HepG2 Assay for human Liver X Receptor (LXR), DR4 submotif (AID 2282929). The settings on record: HepG2 Attagene DR4 cis-reporter, mRNA transcription; actives raise or lower the signal. An outline of the steps: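 After transient transfection with multiplexed cis-promoter reporter units, HepG2 cells received test chemicals for 24 h. Reporter mRNA induction, detected by fluorescence after RT-PCR and capillary electrophoresis, was scored relative to DMSO.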

Assay [13] addresses Aryl hydrocarbon receptor (Homo sapiens) (UniProt P35869). The assay can be described thus: ATG_Ahr_CIS: Attagene CIS-FACTORIAL HepG2 Assay for human Aryl Hydrocarbon Receptor (Ahr) (AID 2282930). The settings on record: HepG2 AhR cis-factorial reporter transcription; actives raise or lower the signal. An outline of the steps: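 HepG2 cells transiently transfected with cis-element-driven multiplexed reporter units; endogenous AhR activity read as reporter mRNA 24 h after dosing, via RT-PCR, 6-FAM labelling, HpaI digestion and capillary electrophoresis. Bidirectional fit relative to DMSO.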

Assay [14] in a line: ATG_AP_1_CIS: Attagene CIS-FACTORIAL HepG2 Assay for human Activator Protein 1 (AP-1) (AID 2282931). The settings on record: HepG2 Attagene cis-factorial AP-1 reporter mRNA; actives raise or lower the signal. An outline of the steps: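 After 24 h incubation with test chemical, RNA from transfected HepG2 cells was reverse-transcribed, amplified, fluorescently labelled and digested before capillary electrophoresis. Reporters were driven by cis-regulatory promoters; activity fitted bidirectionally versus DMSO.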

Assay [15] can be described thus: ATG_AP_2_CIS: Attagene CIS-FACTORIAL HepG2 Assay for human Activator Protein 2 (AP-2) (AID 2282932). The following applies: HepG2 AP-2 cis-reporter, Attagene transcription factor profiling; actives raise or lower the signal. An outline of the steps: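 Multiplexed mRNA reporter assay in HepG2: cis-regulated units report endogenous factor activity after 24 h treatment. Fluorescence from capillary electrophoresis of RT-PCR products gives the signal, with DMSO as baseline.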

A short description of assay [16]: ATG_BRE_CIS: Attagene CIS-FACTORIAL HepG2 Assay for human Bone Morphogenetic Protein (BMP) Response Element (BRE) (AID 2282933). The following applies: HepG2 BMP response element reporter, Attagene transcription factor profiling; actives raise or lower the signal. The gist of the method: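 After a 24 h chemical treatment, transiently transfected HepG2 cells were lysed for RNA; reporter transcripts were quantified by fluorescent RT-PCR and capillary electrophoresis, normalised to DMSO.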

Assay [17] deals with Retinoic acid receptor alpha (Homo sapiens) (UniProt P10276). The assay can be described thus: ATG_DR5_RAR_CIS: Attagene CIS-FACTORIAL HepG2 Assay for human Retinoic Acid Receptor Alpha (RARE), DR5 submotif (AID 2282934). The settings on record: HepG2 Attagene cis-factorial RARE DR5 reporter, mRNA; actives raise or lower the signal. The gist of the method: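 HepG2 cells transiently transfected with multiplexed reporter units; DR5 cis-element drives reporter through endogenous transcription factors. After 24 h dosing, reporter mRNA quantified by RT-PCR, fluorescent labeling, HpaI digestion and capillary electrophoresis; bidirectional fitting versus DMSO.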
Retinoic acid receptor alpha (Homo sapiens), sequence (P10276 whole entry, looked up): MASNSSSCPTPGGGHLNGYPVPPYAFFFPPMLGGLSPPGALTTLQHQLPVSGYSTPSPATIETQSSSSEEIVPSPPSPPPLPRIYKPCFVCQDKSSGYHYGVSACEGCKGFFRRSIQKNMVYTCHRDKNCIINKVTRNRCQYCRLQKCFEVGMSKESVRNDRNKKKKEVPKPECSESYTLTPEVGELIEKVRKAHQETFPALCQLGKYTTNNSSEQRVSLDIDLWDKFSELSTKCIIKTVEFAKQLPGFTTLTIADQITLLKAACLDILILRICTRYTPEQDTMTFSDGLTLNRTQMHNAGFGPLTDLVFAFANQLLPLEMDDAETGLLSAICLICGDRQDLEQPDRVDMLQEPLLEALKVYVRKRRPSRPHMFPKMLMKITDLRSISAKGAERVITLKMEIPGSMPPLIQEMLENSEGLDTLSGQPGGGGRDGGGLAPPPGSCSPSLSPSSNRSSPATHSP

Assay [18] has as its target Transcription factor E2F1 (Homo sapiens) (UniProt Q01094). The assay can be described thus: ATG_E2F_CIS: Attagene CIS-FACTORIAL HepG2 Assay for human E2F Transcription Factor 1 (AID 2282935). The settings on record: HepG2 Attagene cis-reporter, E2F reporter RNA transcripts; actives raise or lower the signal. An outline of the steps: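 Measures reporter transcript levels via RT-PCR with capillary electrophoresis detection in HepG2 cells harboring cis-regulated reporter units; 24 h post-dose; bidirectional curve fitting with DMSO as baseline.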

A short description of assay [19]: ATG_E_Box_CIS: Attagene CIS-FACTORIAL HepG2 Assay for human Enhancer Box (E-box) (AID 2282936). The settings on record: HepG2 E-box cis-reporter transcription, actives raise or lower the signal. An outline of the steps:
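First, HepG2 cells receive multiple cis-regulated reporter constructs by transient transfection. Next, chemicals are applied for 24 h. Finally, reporter mRNA is quantified via RT-PCR and capillary electrophoresis, with DMSO as baseline.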

Transcription factor E2F1 (Homo sapiens), sequence (Q01094 whole entry, looked up): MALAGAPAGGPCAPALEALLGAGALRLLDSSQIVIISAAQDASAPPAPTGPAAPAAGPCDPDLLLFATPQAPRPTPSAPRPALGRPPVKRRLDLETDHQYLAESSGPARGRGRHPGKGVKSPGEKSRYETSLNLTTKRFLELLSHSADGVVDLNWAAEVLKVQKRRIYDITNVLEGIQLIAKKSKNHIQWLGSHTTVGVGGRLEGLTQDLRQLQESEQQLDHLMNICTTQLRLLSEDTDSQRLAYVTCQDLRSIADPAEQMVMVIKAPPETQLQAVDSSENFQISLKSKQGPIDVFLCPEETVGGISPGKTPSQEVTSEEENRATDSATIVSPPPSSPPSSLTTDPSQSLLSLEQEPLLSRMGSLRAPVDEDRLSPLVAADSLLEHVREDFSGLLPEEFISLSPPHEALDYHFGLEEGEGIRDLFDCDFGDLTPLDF
Aryl hydrocarbon receptor (Homo sapiens), sequence (P35869 whole entry, looked up): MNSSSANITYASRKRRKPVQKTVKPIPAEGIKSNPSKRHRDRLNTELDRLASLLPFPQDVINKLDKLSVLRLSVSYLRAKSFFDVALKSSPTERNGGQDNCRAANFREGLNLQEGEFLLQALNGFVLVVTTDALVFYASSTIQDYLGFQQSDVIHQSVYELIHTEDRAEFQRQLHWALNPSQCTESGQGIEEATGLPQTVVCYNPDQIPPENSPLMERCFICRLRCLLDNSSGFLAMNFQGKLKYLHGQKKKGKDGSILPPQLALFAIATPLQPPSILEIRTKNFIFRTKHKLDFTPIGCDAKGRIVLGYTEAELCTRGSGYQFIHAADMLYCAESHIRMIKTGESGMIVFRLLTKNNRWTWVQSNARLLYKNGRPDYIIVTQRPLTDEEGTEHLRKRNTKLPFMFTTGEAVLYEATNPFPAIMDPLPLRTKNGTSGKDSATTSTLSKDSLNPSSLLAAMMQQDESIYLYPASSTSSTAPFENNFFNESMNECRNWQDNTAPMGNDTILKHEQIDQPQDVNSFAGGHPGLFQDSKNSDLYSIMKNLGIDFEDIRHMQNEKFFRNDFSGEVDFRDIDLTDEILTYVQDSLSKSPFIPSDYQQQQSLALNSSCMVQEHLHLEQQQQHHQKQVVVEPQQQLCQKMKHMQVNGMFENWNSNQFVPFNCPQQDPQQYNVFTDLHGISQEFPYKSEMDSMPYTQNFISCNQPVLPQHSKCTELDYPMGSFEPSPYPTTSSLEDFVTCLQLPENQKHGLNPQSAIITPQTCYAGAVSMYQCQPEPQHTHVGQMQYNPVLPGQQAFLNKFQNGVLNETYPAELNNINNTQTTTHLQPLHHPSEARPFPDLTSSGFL
CCAAT/enhancer-binding protein beta (Homo sapiens), sequence (P17676 whole entry, looked up): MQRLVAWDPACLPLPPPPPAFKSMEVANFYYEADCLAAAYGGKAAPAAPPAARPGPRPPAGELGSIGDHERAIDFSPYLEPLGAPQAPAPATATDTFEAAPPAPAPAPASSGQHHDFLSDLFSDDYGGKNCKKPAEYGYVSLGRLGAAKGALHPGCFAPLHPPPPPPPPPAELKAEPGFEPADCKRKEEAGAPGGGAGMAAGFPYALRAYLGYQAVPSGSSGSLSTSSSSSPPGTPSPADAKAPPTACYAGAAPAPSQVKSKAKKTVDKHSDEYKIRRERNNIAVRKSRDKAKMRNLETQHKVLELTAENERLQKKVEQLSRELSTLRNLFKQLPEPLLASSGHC

Take `Clc1cccc(Cl)c1Cl`: the molecule was classed as inactive in assay [1], in [2], in assay [3], in assay [4], in assay [5] and in assay [6]. Besides, the call in assay [7], in [8], in [9], in assay [10], in [11] and in assay [12] was inactive. In addition, the result in assay [13], in assay [14], in assay [15], in assay [16], in assay [17] and in assay [18] was inactive. In addition, in assay [19], the outcome was inactive.

As for `O=C(O)C1(c2ccc3c(c2)OC[C@H](Cc2ccc(-c4ccccc4)cc2)[C@H]3O)CCCC1`, the AC50 (as a rule, the concentration giving half of the maximal activity seen) in assay [1] is 106 µM (active); in assay [3], 105 µM (active); in assay [4] it was 108 µM (active); in assay [5] it was 116 µM (active); in assay [6] it was 111 µM (active); in [7] it was 112 µM (active). Besides, the values for the AC50 in assay [11] and in assay [14] were 6.98 µM (active) and 19.7 µM (active), respectively. Also, the molecule was classed as inactive in assay [2], in [8], in assay [9], in [10], in assay [12] and in assay [13]. Moreover, the result in assay [15], in assay [16] and in assay [19] was inactive.

Take `CC(C)[C@@H](Nc1ccc(C(F)(F)F)cc1Cl)C(=O)OC(C#N)c1cccc(Oc2ccccc2)c1` (stereo not given in full): the outcome in [9], in assay [10], in [11], in assay [12], in [13] and in assay [14] was inactive. The outcome in [15], in assay [16], in assay [17], in [18] and in [19] was inactive.

As to `OC(Cc1ccccc1Cl)(Cn1cncn1)C1(Cl)CC1` (stereo not given), the outcome in assay [9], in assay [10], in [11], in [12], in assay [13] and in assay [14] was inactive. The call in assay [15], in assay [16], in assay [17], in assay [18] and in [19] was inactive.

Take `Cc1cc(C)cc(C)c1`: the outcome in [1], in assay [2], in [3], in assay [4], in assay [5] and in assay [6] was inactive. The molecule was classed as inactive in assay [7], in [8], in assay [9], in [10], in [11] and in [14]. For the same molecule, the outcome in [15], in [16], in assay [17], in [18] and in [19] was inactive.

On to `CC(=Cc1ccccc1)[N+](=O)[O-]`, for which the outcome in assay [9], in assay [10], in assay [13], in [16] and in assay [17] was inactive. Also, the AC50 in [11] was 19.3 µM (active); in [12] it was 5.88 µM (active); in [14] it was 19.9 µM (active); in [15], 16.6 µM (active); in assay [18], 13.5 µM (active); in assay [19] it was 17 µM (active).

For `CC(C)(C)c1ccccc1O`, the outcome in [1], in assay [2], in assay [3], in assay [4], in assay [5] and in assay [6] was inactive. Further, the outcome in [7], in assay [8], in assay [11], in assay [13], in [15] and in [16] was inactive. Further, the outcome in assay [18] and in assay [19] was inactive. Moreover, the AC50 in [9] is 174 µM (active); in [10], 163 µM (active); in assay [12] it was 100 µM (active); in assay [14], 75.5 µM (active).

Turning to `Cc1cccc(OP(=O)(Oc2cccc(C)c2)Oc2cccc(C)c2)c1`, the molecule was classed as inactive in [9], in [10], in [11], in [12], in [13] and in assay [14]. Moreover, the molecule was classed as inactive in assay [15], in assay [16], in [17], in assay [18] and in assay [19].
